# Measurements: PubChem BioAssay AID2599 (Sanford-Burnham Center for Chemical Genomics, 2010)
# The campaign covered roughly 330,000 compounds. About 5,800 (1.8%) were called active.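 Rule for the calls: active = inhibition above about 50% at the single tested dose (limit read from the data); inactive = the rest.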 The sample as a whole holds a higher share of actives than the screen did.
# Molecular target: Sentrin-specific protease 6 (Homo sapiens) (UniProt Q9GZR1)
# Assay: SENP6 protease inhibitors, primary screen, biochemical, luminescence, uHTS (AID 2599);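 note: plate controls were DMSO wells with enzyme for no effect and DMSO wells lacking enzyme for full effect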
# Conditions: Recombinant SENP6 catalytic domain, aminoluciferin luminescence; at 10 µM; active compounds read high
# Sequence of Sentrin-specific protease 6 (Homo sapiens) (Q9GZR1 628-1112 limits assumed): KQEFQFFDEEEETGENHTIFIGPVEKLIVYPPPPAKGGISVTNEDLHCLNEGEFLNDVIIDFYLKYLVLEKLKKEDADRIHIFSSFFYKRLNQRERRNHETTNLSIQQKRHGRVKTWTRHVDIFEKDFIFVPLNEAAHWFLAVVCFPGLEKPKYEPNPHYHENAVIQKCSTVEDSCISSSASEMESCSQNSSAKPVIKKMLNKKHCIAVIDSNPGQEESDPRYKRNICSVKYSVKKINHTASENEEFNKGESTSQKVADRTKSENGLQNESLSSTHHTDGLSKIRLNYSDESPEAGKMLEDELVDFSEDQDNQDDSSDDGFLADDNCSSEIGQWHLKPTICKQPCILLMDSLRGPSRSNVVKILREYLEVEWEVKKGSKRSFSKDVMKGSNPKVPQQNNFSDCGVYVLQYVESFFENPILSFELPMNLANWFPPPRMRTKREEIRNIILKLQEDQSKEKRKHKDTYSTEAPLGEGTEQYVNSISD
row,SMILES,inhibition
1,COc1ccc(/C=N/NC(=O)c2cc(-c3cccc(C)c3)nc3ccccc23)cc1O,4.88% (inactive)
2,O=C(Nc1cccc(C(=O)N2CCCC2)c1)c1ccccc1,-14.4% (inactive)
3,CCOc1ccccc1NC(=O)Cn1nnc(C(=O)NCc2cccs2)c1N,10.8% (inactive)
4,CC(C)n1c(NCc2c[nH]c3ccccc23)nc2ccccc21,9.71% (inactive)
5,COc1ccc(-c2[nH]nc(-c3ccccc3)c2-c2nc3ccccc3[nH]2)cc1,-1.01% (inactive)
6,COc1ccccc1CCC(=O)OCC(=O)N1CCN(S(=O)(=O)c2ccc(C)cc2C)CC1,-9.38% (inactive)
7,COc1ccc2c(C)cc(SCC(=O)NCC3CCCO3)nc2c1 (stereo unspecified),2.3% (inactive)
8,Brc1ccc(C2CC(c3ccccc3)=Nc3ccccc3N2)cc1 (stereo unspecified),81.3% (active)
9,CCn1c(SCC(=O)Nc2cccc(F)c2)nnc1-c1cc2cc(Br)ccc2o1,-0.574% (inactive)
10,CCOC(=O)c1ccc(Nc2cc3ccccc3c(=O)[nH]2)cc1,85.9% (active)
11,O=C(OCc1ccc(-c2ccccc2)cc1)c1cccc(O)c1,2.41% (inactive)
12,O=C(c1cccc(S(=O)(=O)Nc2ccccc2Cl)c1)N1CCN(C(=O)c2ccco2)CC1,0.095% (inactive)
13,CSc1cccc(NC(=O)CSc2ccccc2)c1,-11% (inactive)
14,CCCCCc1ccc(-c2ccc(OCC)cc2)nc1,-5.2% (inactive)
15,O=C1CCC(=O)N1c1ccc(NCCc2ccccc2F)c([N+](=O)[O-])c1,11.8% (inactive)
16,O=C(COc1ccccc1)N1CCN=C1SCc1cccc(F)c1,-16.4% (inactive)
17,C=CCC[C@H](Cc1ccc(F)cc1)C(=O)OC[C@H](C)NC(=O)[C@H](CC=C)CC(=O)N(CCO)Cc1ccccc1,-7.07% (inactive)
18,CC(C)Sc1ncnc2c1cnn2-c1ccccc1,38.9% (inactive)
19,COC(=O)c1c(NC(=O)COc2ccc(Cl)cc2Cl)sc2c1CC(C)(C)NC2(C)C,-10.5% (inactive)
20,Cc1nonc1NC(=O)c1oc2ccccc2c1C,2.56% (inactive)
21,COc1ccc(CCNC(=O)CSCc2ccc(Br)cc2)cc1OC,1.68% (inactive)
22,O=C(c1cccc(F)c1)N1CCN(c2ccc([N+](=O)[O-])c3cccnc23)CC1,13.7% (inactive)
23,COc1ccc(C(=O)Nc2cccc(S(C)(=O)=O)c2)cc1,-10.8% (inactive)
24,CS(=O)(=O)n1nc(-c2ccco2)nc1N,12.1% (inactive)

row,SMILES,inhibition
1,Cc1c(Cl)cccc1NC(=O)Nc1ccc(C(=O)N2CCCC2)cc1,61.5% (active)
2,CCC1C(=O)c2ccccc2N(C)C1=O (stereo unspecified),-9.28% (inactive)
3,O=C(NCCN1CCCC(O)C1)c1cc(COc2c(F)cccc2F)on1 (stereo unspecified),4.9% (inactive)
4,C/C(=C\c1ccco1)C1Nc2cccc3cccc(c23)N1,-84.6% (inactive)
5,NC(N)=NCCCc1cn(CC(=O)N2CCNCC2)nn1,-12% (inactive)
6,O=C(Nc1ccc2c(c1)OCCO2)C1CCCC1,15.1% (inactive)
7,CNCC(O)c1ccc(O)c(O)c1 (stereo unspecified),-10.1% (inactive)
8,CCOC(=O)c1sc(NC(=O)c2sc(C)nc2C)nc1C,15.3% (inactive)
9,COC(=O)c1sc(NC(=O)c2ccc(OC)cc2OC)nc1C,74% (active)
10,CCCc1ccc(-c2c(C)sc(NC(=O)c3ccnn3C)c2C#N)cc1,-0.479% (inactive)
11,CC(C)C(=O)NC(NC(=S)NC1CCS(=O)(=O)C1)C(Cl)(Cl)Cl (stereo unspecified),-19.9% (inactive)
12,Cc1[nH]c(C)c(S(=O)(=O)N2CCC(C)CC2)c1C(=O)N1CCCC1,0.187% (inactive)
13,COc1ccc(C(=O)Nc2ccc(F)cc2F)cc1,76.1% (active)
14,C=CCC(NC(=O)Cc1ccccc1)C(=O)NCCC (stereo unspecified),-9.67% (inactive)
15,O=C(Nc1ccc(-c2csc(Nc3cccc(C(F)(F)F)c3)n2)cc1)c1cccc(C(F)(F)F)c1,-9.78% (inactive)
16,Cc1ccc(O)c(NC(=O)c2cc(-c3ccco3)on2)c1,62.9% (active)
17,O=C(COC(=O)CNC(=O)C1CCCCC1)NCc1ccccc1,4.4% (inactive)
18,O=c1c2ccccc2ncn1/N=C/c1ccccc1,85.3% (active)
19,O=C(O)c1ccccc1C(=O)Nc1nc(-c2ccccc2)cs1,-12.1% (inactive)
20,CCN(CC)S(=O)(=O)c1ccc(N2CC(C(=O)NCc3cccnc3)CC2=O)cc1 (stereo unspecified),-2.04% (inactive)
21,CCc1ccc(C(=O)COC(=O)c2ccco2)cc1,66.8% (active)
22,O=C(COc1ccc2oc3c(c2c1)CCCC3)Nc1ccccn1,56.4% (active)
23,O=C(N/N=C\c1cc(Br)c(Br)o1)C1COc2ccccc2O1 (stereo unspecified),-7.15% (inactive)
24,COc1ccc(/C=C2/SC(=O)N(CCCCCC(=O)Nc3ccccc3C(=O)O)C2=S)cc1,63.7% (active)

row,SMILES,inhibition
1,CN(C(=O)c1ccccc1)c1nccnc1C#N,11.5% (inactive)
2,O=C(CCN1CCc2ccccc2C(O)(c2ccccc2)C1)c1ccc2c(c1)OCCO2 (stereo unspecified),-26.4% (inactive)
3,Cc1ccc(NC(=S)N(CCCN2CCCC2)Cc2cccn2Cc2ccc(Cl)cc2)cc1,-18% (inactive)
4,CCOC(=O)C1(Cc2cccc(OC)c2)CCCN(S(=O)(=O)c2cccnc2)C1 (stereo unspecified),-9.47% (inactive)
5,c1ccc(C[C@H]2CNCCN2CCC23CC4CC(CC(C4)C2)C3)cc1,1.32% (inactive)
6,CCOc1cc(/C=C2\SC(N3CCCC(C)C3)=NC2=O)ccc1O (stereo unspecified),11.9% (inactive)
7,Brc1ccc(-c2noc(-c3ccccc3)n2)o1,-29.7% (inactive)
8,COc1ccc(-c2csc(Cc3nc(O)cs3)n2)cc1,25.6% (inactive)
9,COc1cc(/C=C/C(=O)OCC(=O)NC(=O)NCc2ccccc2)ccc1OCC#N,-0.36% (inactive)
10,O=C(NC(Nc1nc2ccc([N+](=O)[O-])cc2s1)(C(F)(F)F)C(F)(F)F)c1ccccc1,-1.71% (inactive)
11,Cc1cc(C)c(S(=O)(=O)Nc2c(C)n(C)n(-c3ccccc3)c2=O)cc1[N+](=O)[O-],-1.02% (inactive)
12,COc1ccc(N2CCN(C(=O)/C(C#N)=C/c3ccccc3)CC2)cc1,1.08% (inactive)
13,COc1ccc(N(CC(=O)NCc2ccc(F)cc2)C(=O)CCC(=O)Nc2nccs2)cc1,-20.2% (inactive)
14,CC(C(=O)N1CCc2ccccc21)N(C)CC(=O)Nc1ccc(F)cc1 (stereo unspecified),-18.7% (inactive)
15,COc1ccc(/C=N/n2c(C)cc(C)cc2=O)cc1,-12.1% (inactive)
16,N#Cc1cccc(CSc2nnc(CCCO)n2-c2ccccc2)c1,-0.983% (inactive)
17,Cc1nnc(SCC(=O)Nc2ccc(S(=O)(=O)Nc3ccc(Cl)nn3)cc2)s1,-2.31% (inactive)
18,Cc1csc(NC(=O)c2ccc(C)s2)n1,0.083% (inactive)
19,COc1ccc(CCC(C)N2CCc3ccccc3C2)cc1 (stereo unspecified),-16.3% (inactive)
20,CCn1cc(-c2cc(C(=O)O)on2)c(C)n1,15.3% (inactive)
21,Cc1ccc(-n2ncc3c(Nc4cccc(C(=O)O)c4)ncnc32)cc1,97.4% (active)
22,O=C(Nc1ccccc1)c1cc2ccccc2[nH]1,86.2% (active)
23,O=C(Nc1ccc(N2CCN(C(=O)c3ccccc3)CC2)c(Cl)c1)c1cccnc1,14.4% (inactive)
24,COc1cc2ccccc2cc1C(=O)Nc1ccncc1,-5.66% (inactive)

row,SMILES,inhibition
1,Cc1cccc(C2=N/C(=C/c3cccs3)C(=O)O2)c1,9.27% (inactive)
2,CC1CN(S(=O)(=O)c2cccc(C(F)(F)F)c2)CN1C(=O)N1CCOCC1 (stereo unspecified),-20.3% (inactive)
3,CCOc1ccc(N/C=C/C(=O)c2cc(OC)c(OC)c(OC)c2)cc1,-7.87% (inactive)
4,Cn1c(NC(=O)c2ccccc2)nc2ccccc21,75.7% (active)
5,Cc1cccc(NS(=O)(=O)c2ccc(C(=O)NCC(C)(C)N3CCOCC3)cc2)c1C,4.82% (inactive)
6,COc1cc(/C=C(\C#N)c2nc3c(s2)CC(C)CC3)ccc1O (stereo unspecified),8.39% (inactive)
7,CCOC(=O)C(C)n1nc(-c2ccccc2)c2ccccc2c1=O (stereo unspecified),16.8% (inactive)
8,O=C(Nc1ccccc1C(=O)Nc1ccncc1)c1ccc([N+](=O)[O-])cc1,58.6% (active)
9,Cn1c(N)c(C(=O)COC(=O)/C=C/c2ccc(OC(F)F)cc2)c(=O)n(C)c1=O,-13.8% (inactive)
10,COc1cc(C(=O)NCc2ccc3c(c2)cc(C)n3C)cc(OC)c1OC,1.27% (inactive)
11,CCOc1ccc(N/C=C/C(=O)c2ccccc2)cc1,94.4% (active)
12,O=C(/C=C/c1ccc2c(c1)OCO2)NCc1ccc(F)cc1,1.24% (inactive)
13,O=C(Nc1ccc2c(c1)CCC2)c1cccc(S(=O)(=O)Nc2ccccc2Cl)c1,58.9% (active)
14,CCc1nn(CCCN2CCN(c3cccc(Cl)c3)CC2)c(=O)n1CCOc1ccccc1,-12% (inactive)
15,Cc1cc(C(=O)Nc2nnc(C3CC3)s2)c(C)s1,76.1% (active)
16,Cc1cccc(C(=O)Nc2nnc(S(=O)(=O)N3CCCCCC3)s2)c1,33.1% (inactive)
17,CN(CC1CCCN(CCc2cccc(C(F)(F)F)c2)C1)C(=O)c1ccc2nc[nH]c2c1 (stereo unspecified),-6.57% (inactive)
18,O=C(Nc1ccn(Cc2ccccc2)n1)c1n[nH]c([N+](=O)[O-])c1Cl,98.2% (active)
19,COc1ccc(OC)c2sc(NC(=O)C3COc4ccccc4O3)nc12 (stereo unspecified),-3.77% (inactive)
20,COc1c(Cl)cc(C(=O)Nc2ccc(Cl)cn2)cc1Cl,23.4% (inactive)
21,COC(=O)c1cccc(C(=O)N2CCCC(Nc3ccc4c(c3)OCCO4)C2)c1 (stereo unspecified),8.68% (inactive)
22,COc1cc(/C=C(\C#N)c2nc3ccccc3[nH]2)ccc1O,92.4% (active)
23,O=C(COc1ccc(NC(=O)c2ccccc2[N+](=O)[O-])cc1)c1ccc(F)cc1,-17.5% (inactive)
24,C1=C(CCNc2ncnc3c2cnn3-c2ccccc2)CCCC1,62.1% (active)
